# Measurements as given in PubChem BioAssay.
# Activity calls are given as the source filed them. How the calls were made is not given here.
# Target: Pantothenate synthetase (Mycobacterium tuberculosis (strain ATCC 25618 / H37Rv)) (UniProt P9WIL5)
# Assay: Coupled enzyme confirmation of inhibitors against recombinant Mtb PanC (AID 375);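 further: 0% = full reaction with vehicle and 100% = no enzyme background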
# Settings: coupled enzyme assay; at 10 µM, active compounds read high
# Chain of Pantothenate synthetase (Mycobacterium tuberculosis (strain ATCC 25618 / H37Rv)) (P9WIL5 whole entry, looked up): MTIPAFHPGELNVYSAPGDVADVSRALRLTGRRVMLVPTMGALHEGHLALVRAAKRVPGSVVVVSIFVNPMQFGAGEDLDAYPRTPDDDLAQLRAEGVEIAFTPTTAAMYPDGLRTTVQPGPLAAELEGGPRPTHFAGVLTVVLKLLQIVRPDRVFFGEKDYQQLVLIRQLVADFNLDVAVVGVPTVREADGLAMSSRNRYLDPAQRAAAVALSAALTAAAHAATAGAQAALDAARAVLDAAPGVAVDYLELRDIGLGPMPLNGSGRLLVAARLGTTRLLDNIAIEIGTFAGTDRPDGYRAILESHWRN
row,Structure (SMILES),inhibition
1,C#CCN1C(=O)C(O)(CC(=O)c2cccc(OC)c2)c2ccccc21 (stereo not given),0% (inactive)
2,Cc1ccc(-c2noc(CCC(=O)NC3CCCc4ccccc43)n2)cc1 (stereo not given),2% (inactive)
3,Cc1ccc(C)n1-c1ccc(-n2cnnn2)cc1,2% (inactive)
4,CC(C)C(NC(=O)c1ccccc1NC(=O)c1ccco1)C(=O)O (stereo not given),4% (inactive)
5,CCCCSc1nc(CCC)cc(=O)[nH]1,0% (inactive)
6,COc1cc(C(=O)N2c3ccccc3CC2C)cc(OC)c1OC (stereo not given),0% (inactive)
7,O=C(NCc1cccnc1)C1c2ccccc2C(=O)N1Cc1ccco1 (stereo not given),1% (inactive)
8,CC(C)(C)C(=O)NC1CCN(C(=O)N2CCCC2)CC1,6% (inactive)
9,COC(=O)C1=C(C)NC(C)=C(C(=O)OC)C1c1cc2cc(C)ccc2[nH]c1=O,3% (inactive)
10,COc1ccc(-c2nc3c(n2O)CCC/C3=N\O)cc1,0% (inactive)
11,CC(C)OC(=O)c1cc(NC(=O)C2C3CCC(O3)C2C(=O)O)cc(C(=O)OC(C)C)c1 (stereo not given),0% (inactive)
12,CCn1c(CCNC(=O)c2cccs2)nnc1SCC(=O)c1ccc(OC)cc1,0% (inactive)
13,CCOC(=O)c1cccc(NC(=O)CSc2nnc(-c3ccoc3C)n2CCOC)c1,1% (inactive)
14,NC(=O)c1sc2nc3c(c(-c4ccco4)c2c1N)CCC3,0% (inactive)
15,Cc1nnc(SCc2cn3ccsc3n2)n(N)c1=O,0% (inactive)
16,CSCCC(NC(=O)c1occc1C)C(=O)O (stereo not given),0% (inactive)
17,Cc1cc(NS(=O)(=O)c2ccc(NC(=O)C(C)N3C(=O)c4ccccc4C3=O)cc2)nc(C)n1 (stereo not given),1% (inactive)
18,Cc1ccc(S(=O)(=O)N2CCN(c3nc(C)nc4sc(C)c(C)c34)CC2)cc1,2% (inactive)
19,CCOC(=O)c1ccc(NC(=O)CCc2c(C)nc3ncnn3c2C)cc1,1% (inactive)
20,CC(=O)[C@@]1(O)CC[C@H]2[C@@H]3C[C@H](C)C4=CC(=O)CC[C@]4(C)[C@H]3CC[C@@]21C,1% (inactive)

row,Structure (SMILES),inhibition
1,O=C1NC(=O)C(CC(=O)N(Cc2ccco2)C2(C(=O)NC3CCCC3)CCCCC2)N1 (stereo not given),0% (inactive)
2,O=C(O)CN(c1ccccc1)C1SC(=O)NC1=O (stereo not given),0% (inactive)
3,CC(C)c1nc(N2CCN(C(=O)c3ccco3)CC2)c2c3c(sc2n1)CCCC3,1% (inactive)
4,Cc1ccc2c(c1C)NC(C)CC2C (stereo not given),0% (inactive)
5,CCCNS(=O)(=O)c1ccc(C(=O)NCC2CCCO2)cc1 (stereo not given),0% (inactive)
6,O=C(Nc1nc(-c2ccccc2)cs1)C1CCCCN1S(=O)(=O)c1ccccc1 (stereo not given),1% (inactive)
7,C=CCOc1nc(N(C)C)nc(N(C)C)n1,7% (inactive)
8,CCCN(CCC)S(=O)(=O)c1ccc(C(=O)Nc2nnc(-c3cccc(OC)c3)o2)cc1,6% (inactive)
9,CCS(=O)(=O)N1CCCC(c2nc(-c3cccc(OC)c3)no2)C1 (stereo not given),0% (inactive)
10,CCCC(=O)N1CCN(c2ccc(NC(=O)c3ccc(Br)o3)cc2)CC1,3% (inactive)
11,Cc1nnc(SCc2nnc(-c3ccccc3Br)o2)n1-c1ccccc1,0% (inactive)
12,CCN(CC)C(=O)CSc1nc2ccc(NC(=O)CSc3nccn3C)cc2s1,7% (inactive)
13,COc1ccc(-c2n[nH]c(C)c2-c2ccc(Cl)cc2)c(O)c1OC,0% (inactive)
14,CC(C)NC(=O)CSCc1ccccc1Cl,13% (inactive)
15,CC(=O)N1CCN(c2ccc(N=Cc3c(O)n(Cc4ccccc4)c(=O)[nH]c3=O)cc2)CC1,0% (inactive)
16,CS(=O)(=O)N1CCC(C(=O)NCCC2=CCCCC2)CC1,6% (inactive)
17,COc1ccccc1-c1nc(C#N)c(N2CCN(c3ccccc3)CC2)o1,0% (inactive)
18,Cc1ccc(CNC(=O)c2coc(=O)c3ccccc23)o1,0% (inactive)
19,O=C(NCc1ccco1)c1cccc(-c2nnc(-c3ccccc3)o2)c1,0% (inactive)
20,CNC(=O)c1ccsc1NC(=O)c1ccccc1,4% (inactive)
